Reference: PubChem BioAssay AID1963317 (National Center for Advancing Translational Sciences (NCATS), 2024)
Results filed as inconclusive are left out. Entries that show only a call come without a potency. Activity calls are given as the source filed them. Calls come from the whole dose curve.

Target: Tyrosine-protein kinase ABL1 (Homo sapiens) (UniProt P00519)
Experiment: ABL1 kinase (ABL1-N-HiBiT) enzymatic inhibition screen - Functional assay
Conditions: luminescence; series mostly up to 57.5 µM
Excerpt: National Center for Advancing Translational Sciences (NCATS),
National Institute of Health (NIH), Maryland
Discovery and optimization of novel protein-binding ligands underlies many of the methods and applications of biology, drug discovery, clinical diagnostics, and environmental toxicology. Assays for detecting the interaction of, for example, a molecule with a macromolecular target also referred to here as the target of interest (TOI) is dependent on a compatible output technology. Depending on the nature and knowledge surrounding the TOI, whether a receptor, enzyme, regulatory subunit or scaffold, or a sequence-defined nucleic acid folded into a complex tertiary structure, assay strategies can vary widely.
Here we exploit ligand-biased changes in the structural dynamics of the target protein to control reporter alpha complementation allowing a non-competitive, non-functional, non-separation measure of ligand-target interaction.
Using a chemical library of >1,200 compounds enriched for scaffolds known to be associated with the inhibition of firefly luciferase (FLuc) activity (PubChem AIDs 2309) we first illustrate and compare the Structural Dynamics Response (SDR) assay vs. the standard functional FLuc enzyme assay (2). Secondly, we show the specificity and sensitivity of the SDR for the Abelson tyrosine kinase (ABL1) compared to the serine/threonine protein kinase A, using an enriched chemical library of 128 compounds selected, in part, for activity annotated with ABL1 kinase activity using the Pharos database (3).
(1) A. S. Dixon et al., NanoLuc Complementation Reporter Optimized for Accurate Measurement of Protein Interactions in Cells.
Chemistry & Biology, 19, 1060 - 1072 (2012).
(3) K. J. Kelleher et al., Pharos 2023: an integrated resource for the understudied human proteome. Nucleic Acids Res 51, D1405-D1416 (2023).
PROTOCOL TABLE (as described by Inglese J, Shamu CE and Guy RK. 2007)
SEQUENCE No. (e.g., 1, 2, 3, etc.); […] (e.g., C. elegans, Compounds, Incubation, Read, etc.); VALUE and DESCRIPTION.
1. Reagent. Dispense 4 uL ABL1-N-HiBiT enzyme per well at a final enzyme concentration of 10 nM in buffer with 87.5 uM ATP (functional assay) into columns 2-48 of four replicate Greiner 1536-well white, solid bottom high base, medium plates per assay. Dispense respective buffer without enzyme at 4 uL/well in column 1 of assay plates using BioRaptr 2.
2. Compounds. Library compounds added at 23 nL/well by pin transfer. DMSO neutral control and imatinib positive control added at 25 nL/well, transfer by Mosquito dispenser.
3. Incubation. Incubate enzyme and compounds at room temperature for 30 min, protected from light.
4. Reagent. (Functional assay) Transfer 25 nL of abltide peptide substrate to each well of four replicate kinase assay plates with Mosquito dispenser.
5. Incubation. (Functional assay) Kinase enzyme incubated with peptide substrate for 3 h at room temperature, protected from light.
6. Reagent. (Functional assay) Add 4 uL/well of Kinase-Glo Plus reagent (Promega) to kinase activity assay plates, in the presence of ATP.
7. Detector. (Functional assay) Luminescence measured using CCD-based camera (ViewLux) with settings as follows: Exposure, 1 sec; Gain, High; Speed, Slow; Binning, 2X.
Inglese J, Shamu CE and Guy RK, Reporting data from high throughput screening of small molecule libraries, Nature Chemical Biology, 2007, 3(8): 438-441. doi.org/10.1038/nchembio0807-438.

Tyrosine-protein kinase ABL1 (Homo sapiens), sequence (P00519 whole entry, looked up): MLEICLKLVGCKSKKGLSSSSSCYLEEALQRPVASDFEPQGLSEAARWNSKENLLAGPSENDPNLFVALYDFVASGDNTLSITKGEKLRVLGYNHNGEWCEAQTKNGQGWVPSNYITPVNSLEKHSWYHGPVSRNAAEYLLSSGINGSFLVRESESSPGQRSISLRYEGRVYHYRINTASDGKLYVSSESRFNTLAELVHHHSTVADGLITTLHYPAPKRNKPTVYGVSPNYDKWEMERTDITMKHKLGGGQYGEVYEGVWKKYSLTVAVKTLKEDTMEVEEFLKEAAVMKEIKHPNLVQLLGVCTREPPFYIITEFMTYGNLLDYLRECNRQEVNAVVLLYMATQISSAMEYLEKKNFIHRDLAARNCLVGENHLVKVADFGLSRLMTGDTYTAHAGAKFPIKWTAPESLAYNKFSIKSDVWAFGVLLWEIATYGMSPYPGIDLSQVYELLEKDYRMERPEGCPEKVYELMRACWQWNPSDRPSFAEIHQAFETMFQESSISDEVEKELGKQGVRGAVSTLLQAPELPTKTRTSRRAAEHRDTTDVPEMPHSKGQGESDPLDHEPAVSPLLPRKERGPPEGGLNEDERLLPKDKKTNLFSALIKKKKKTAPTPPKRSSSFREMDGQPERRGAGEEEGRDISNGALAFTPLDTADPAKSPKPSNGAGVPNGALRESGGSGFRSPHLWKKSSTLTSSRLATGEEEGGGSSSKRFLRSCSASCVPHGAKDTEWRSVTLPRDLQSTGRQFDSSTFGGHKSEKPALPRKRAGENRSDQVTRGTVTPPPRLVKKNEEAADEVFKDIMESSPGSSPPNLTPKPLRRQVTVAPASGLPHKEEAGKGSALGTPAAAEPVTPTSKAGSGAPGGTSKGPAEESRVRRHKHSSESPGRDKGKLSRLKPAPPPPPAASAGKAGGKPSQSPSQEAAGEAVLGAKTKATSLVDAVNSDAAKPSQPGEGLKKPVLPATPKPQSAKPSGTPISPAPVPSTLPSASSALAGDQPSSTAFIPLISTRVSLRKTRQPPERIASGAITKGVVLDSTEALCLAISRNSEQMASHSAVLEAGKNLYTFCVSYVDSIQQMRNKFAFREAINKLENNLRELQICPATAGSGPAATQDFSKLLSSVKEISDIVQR

Q: With `CCCS(=O)(=O)Nc1ccc(F)c(C(=O)c2c[nH]c3ncc(Cl)cc23)c1F` as the compound, how does the Potency read?
A: inactive

Q: For `COc1cc2nccc(Oc3ccc(NC(=O)Nc4ccc(F)cc4F)c(F)c3)c2cc1OC`, which Potency is on record?
A: 1.93 µM (active)

Q: With `CN1CCN(CCOc2cc(OC3CCOCC3)c3c(Nc4c(Cl)ccc5c4OCO5)ncnc3c2)CC1` as the compound, how does the Potency read?
A: 0.217 µM (active)

Q: How did the Potency turn out when `Nc1nc(Nc2ccc(S(N)(=O)=O)cc2)n(C(=S)Nc2c(F)cccc2F)n1` was run?
A: 4.72 µM (active)

Q: For `CCN1C(=O)CNc2ncc(-c3ccc(-c4ncn[nH]4)nc3C)nc21`, which Potency is on record?
A: inactive

Q: Which Potency does the source give for `Cc1ccc(C(=O)Nc2ccc(Oc3cc4cnn(C)c4cc3-c3cn[nH]c3)c(F)c2)c(=O)n1-c1ccc(F)cc1` here?
A: inactive

Q: `COc1cc2ncnc(-n3nc(-c4ccccn4)nc3N)c2cc1OC` was tested. Which Potency did it give?
A: 1.06 µM [activator] (active)

Q: For `CN1CCN(c2ccc(Nc3ncc4cc(C#N)c(=O)n(C5CCCC5)c4n3)cc2)CC1`, which Potency is on record?
A: 2.43 µM (active)

Q: For `O=C(Nc1ccc(OC(F)(F)F)cc1)c1sccc1NCc1ccnc2ccccc12`, which Potency is on record?
A: inactive

Q: With `CCN1CCN(Cc2ccc(NC(=O)c3ccc(C)c(NC(=O)c4cncc(-c5cccs5)c4)c3)cc2C(F)(F)F)CC1` as the compound, how does the Potency read?
A: 0.0168 µM (active)

Q: Which Potency does the source give for `CCCCNc1ncc2c(-c3ccc(S(=O)(=O)N4CCOCC4)cc3)nn(C3CCC(O)CC3)c2n1` (stereo unspecified) here?
A: 7.48 µM (active)

Q: `CCNC(=O)Nc1ccc(-c2nc3c(c(N4CCOC[C@@H]4C)n2)CCN(c2ncccn2)C3)cc1` was tested. Which Potency did it give?
A: inactive

Q: For `CCn1nc(C2CCN(C(=O)CCO)CC2)nc1-c1cnc(N)c(-c2nnc(C(C)(C)C)o2)n1`, which Potency is on record?
A: inactive

Q: Which Potency does the source give for `COc1cc2ncnc(Oc3cccc(NC(=O)Nc4cc(C(C)(C)C(F)(F)F)on4)c3)c2cc1OC` here?
A: 2.5 µM (active)

Q: How did the Potency turn out when `Cc1cccc(/C=N/Nc2cc(N3CCOCC3)nc(OCCc3ccccn3)n2)c1` was run?
A: inactive

Q: `COc1cc(N2CCN(C)CC2)ccc1Nc1nc(N)c(C(=O)c2c(Cl)cccc2Cl)s1` was tested. Which Potency did it give?
A: inactive

Q: For `c1ccc2c(-c3cnn4cc(-c5ccc(N6CCNCC6)cc5)cnc34)ccnc2c1`, which Potency is on record?
A: 0.127 µM (active)

Q: How did the Potency turn out when `Cn1sc(=O)n(Cc2ccccc2)c1=O` was run?
A: inactive

Q: `CC[C@@](C)(Nc1ccnc(-c2c[nH]c3ncccc23)n1)C(=O)NCC(F)(F)F` was tested. Which Potency did it give?
A: 7.06 µM (active)

Q: Which Potency does the source give for `Cc1ccc(C(=O)Nc2ccc(CN3CCN(C)CC3)c(C(F)(F)F)c2)cc1C#Cc1cnc2[nH]ncc2c1` here?
A: 0.0112 µM (active)

Q: With `Cc1cccc(C)c1-n1c(=O)c2cnc(Nc3ccc(N4CCN(C)CC4)cc3)nc2n2c3ccccc3nc12` as the compound, how does the Potency read?
A: 4.08 µM (active)

Q: For `CC1(C)OCCn2c1nc1c(N3CCOCC3)nc(-c3cnc(N)nc3)nc12`, which Potency is on record?
A: inactive

Q: Which Potency does the source give for `Cc1ccccc1-n1c([C@H](C)Nc2nc(N)nc3nc[nH]c23)nc2cccc(C)c2c1=O` here?
A: inactive

Q: With `Cc1cc(O)c2c(c1)C(=O)c1cc(O)cc(O)c1C2=O` as the compound, how does the Potency read?
A: inactive

Q: `O=C(NOCC(O)CO)c1cc(Br)c(F)c(F)c1Nc1ccc(I)cc1F` (stereo unspecified) was tested. Which Potency did it give?
A: inactive

Q: Which Potency does the source give for `Cn1cc(-c2cc3c(N4CCN(c5ncc([C@@](C)(N)c6ccc(F)cc6)cn5)CC4)ncnn3c2)cn1` here?
A: 12.9 µM (active)

Q: For `Cc1sc2c(c1C)C(c1ccc(Cl)cc1)=N[C@@H](CC(=O)Nc1ccc(OCCOCCOCCOCCNc3cccc4c3C(=O)N(C3CCC(=O)NC3=O)C4=O)cc1)c1nnc(C)n1-2` (stereo partly specified), which Potency is on record?
A: inactive

Q: Which Potency does the source give for `CCN1/C(=C\C(C)=O)Sc2ccc(OC)cc21` here?
A: inactive

Q: How did the Potency turn out when `COc1ccccc1-c1c[nH]c2ncc(-c3cncc(C(=O)N(C)C)c3)cc12` was run?
A: 0.0217 µM (active)

Q: For `CC(C)(C)n1nc(-c2cccc3ccccc23)c2c(N)ncnc21`, which Potency is on record?
A: inactive

Q: For `Cc1[nH]nc2ncc(C(=O)N3CCC[C@H]3c3ccc(Cl)cc3)cc12`, which Potency is on record?
A: inactive

Q: `C[C@@H]1CCNC(=O)c2cc3ccc(C(=O)Nc4nc5ccccc5n4CCCN(C)C)cc3n21` was tested. Which Potency did it give?
A: inactive

Q: For `CN1CCN(Cc2ccc(-c3cnc4[nH]cc(-c5ccc6[nH]ccc6c5)c4c3)cc2)CC1`, which Potency is on record?
A: 6.11 µM (active)

Q: Which Potency does the source give for `C=CC(=O)N1CCC(Oc2cc3c(Nc4ccc(Cl)c(Cl)c4F)ncnc3cc2OC)CC1` here?
A: inactive

Q: `COc1ccc(-n2c(SCC#N)nc3sc4c(c3c2=O)CCCC4)cc1` was tested. Which Potency did it give?
A: inactive

Q: `Cc1cc(-c2cc(O)ccc2Cl)cc2nnc(Nc3ccc(OCCN4CCCC4)cc3)nc12` was tested. Which Potency did it give?
A: 0.0472 µM (active)
